# RecA splice inh: inhibitors of M. tuberculosis RecA intein splicing; 290,000 tested, 0.75% active; P9WHJ3; cell-free RecA intein splicing, fluorescence; inhibition, % (test concentration not listed); in the data active means inhibition above about 30%; inconclusive means no clear call, values can overlap the other calls;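 further: 0% = vehicle wells and 100% = reference inhibitor control wells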
# Mtb UGM inh: inhibitors of M. tuberculosis UDP-galactopyranose mutase | P9WIQ1 | purified UGM, fluorescence polarization probe displacement | inhibition, % at 10 µM | 320,000 tested, 0.06% active; in the data active means inhibition above about 10%, passing the limit was not always enough; inconclusive means no clear call, values can overlap the other calls
# Target sequence (P9WIQ1 whole entry, looked up): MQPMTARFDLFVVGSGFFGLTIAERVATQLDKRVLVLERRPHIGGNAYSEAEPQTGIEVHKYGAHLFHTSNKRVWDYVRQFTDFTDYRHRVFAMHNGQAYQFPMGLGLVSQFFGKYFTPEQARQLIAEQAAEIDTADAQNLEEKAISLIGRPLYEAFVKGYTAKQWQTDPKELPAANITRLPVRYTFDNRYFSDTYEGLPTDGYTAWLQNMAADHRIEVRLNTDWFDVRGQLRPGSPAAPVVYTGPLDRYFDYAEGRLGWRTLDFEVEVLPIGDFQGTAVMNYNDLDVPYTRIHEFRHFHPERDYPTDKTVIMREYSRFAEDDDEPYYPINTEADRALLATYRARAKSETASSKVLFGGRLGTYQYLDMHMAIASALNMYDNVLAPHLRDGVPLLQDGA
# Rv3671c inh: Rv3671c (M. tuberculosis) protease inhibition; P9WHR9; inhibition, % at 5.96 µM; 320,000 tested, 0.048% active; in the data active means inhibition above about 38%;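 further: extracellular domain of Rv3671c used as enzyme; 0% = enzyme with DMSO and 100% = no enzyme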
# GDH-TPI inh: counter-screen for M. tuberculosis FBA inhibitors: GDH-TPI coupled enzymes; GDH-TPI coupled enzyme counterscreen, NADH absorbance; inhibition, % at 4.8 µM; 360,000 tested, 1.2% active; AID 588335; in the data active means inhibition above about 30%;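 further: 0% = DMSO wells and 100% = wells lacking the enzyme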
# Mtb FBA inh: inhibits M. tuberculosis FBA enzyme. P9WQA3. purified M. tuberculosis FBA, fluorescence read-out. inhibition, % at 1 µM. 360,000 tested, 2.3% active. AID 588726; in the data active means inhibition above about 27%;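 further: 0% = vehicle and 100% = reference inhibitor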
# Mtb bLac sens: beta-lactam sensitization of Mtb H37Rv; M. tuberculosis H37Rv growth with meropenem, percent inhibition; inhibition, % at 25 µM; 330,000 tested, 0.27% active;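 further: growth measured after seven days incubation then overnight dye step; 0% = bacteria only wells and 100% = bacteria with antibiotic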
# GFP chromo cs: counter-screen GFP chromophore formation inhibition. shares compounds with RecA splice inh. cell-free GFP chromophore formation, fluorescence. EC50, µM. 2,100 tested, 83% active
# The depositor's hits bear a star; ? = inconclusive; . = not tested or not shown; + = active, no number. A selection: hits, their analogues and other compounds. The true share with any hit is near 4%. Unless noted, how the calls were made is not given here.
SMILES,RecA splice inh,Mtb UGM inh,Rv3671c inh,GDH-TPI inh,Mtb FBA inh,Mtb bLac sens,GFP chromo cs
Oc1ccc(N=Cc2ccc(-c3cccs3)s2)cc1,45*,-1,-10,35*,+,8,>38
O=C(CSc1nnc(Cc2ccccc2)o1)Nc1cccc(F)c1,43*,-2,-4,12,0,0,>38
O=C(CCc1ccccc1)N=C1SC2CS(=O)(=O)CC2N1Cc1ccc(F)cc1 (stereo unspecified),1,-2,1,1,-2,-2,.
Cc1ccc(O)c(N=CC2=C(O)c3ccccc3C2=O)c1,87*,1,-15,20,-3,22,3.4*
CC(=O)c1ccc(-c2cccc(-c3nc4ccccn4c3NC3CCCCC3)c2)cc1,32*,3,8,12,6,98,0.38*
Cc1[nH]nc2c1C(c1cnn(C)c1)C(C#N)=C(N)O2 (stereo unspecified),76*,3,5,12,9,-3,23*
Cc1ccc(S(=O)(=O)N2C[C@H]3[C@H]4C(=O)N(C)C(=O)[C@H]4CC(=O)[C@H]3[C@@H]2c2ccccc2F)cc1,.,.,.,.,1,.,.
CC1(C)CC(NC(=O)c2cccc(S(=O)(=O)Nc3cccc(Cl)c3)c2)CC(C)(C)N1,.,.,-5,4,2,-7,.
Cc1cccc(NC(=O)C2CCCN2S(=O)(=O)c2ccc(Cl)cc2)n1 (stereo unspecified),0,-1,-6,-4,2,-10,.
Cc1cc(N2CCOCC2)ccc1/C=C\[N+](=O)[O-],0,-2,4,7,-16,66,.
O=c1c2cc(Br)ccc2[nH]c(=S)n1-c1ccccc1,-1,-2,5,-2,2,-7,.
CCc1nnc(NC(=O)Cc2ccc(OC)c(OC)c2)s1,2,0,1,-7,1,0,.
COc1ccc(-c2cc(=O)[nH][nH]2)cc1,98*,1,-102,-3,1,-9,1.9*
CCOc1ccccc1N(C(=O)c1snc(C(N)=O)c1N)C(C(=O)NCc1ccccc1)c1ccc(O)cc1 (stereo unspecified),-2,.,.,10,7,.,.
COc1ccc(/C(C)=N/NC(=O)c2nnn(-c3nonc3N)c2-c2cccs2)cc1OC,0,0,6,-4,-7,9,.
O=C(Oc1ccc(N(C(=O)c2ccncc2)S(=O)(=O)c2ccc(Cl)cc2)cc1)c1ccncc1,38*,-4,-2,-4,-2,1,33*
CS(=O)(=O)c1nc([N+](=O)[O-])nn1CCCc1ccccc1,51*,-1,-2,5,-2,67,26*
Oc1ccc(C23CCCC2C2(CCCC2)c2ccc(O)cc2O3)c(O)c1 (stereo unspecified),.,-1,-9,-5,-1,-4,.
Cc1ccc(C(=O)OCCc2c(C)[nH]n(-c3ccccc3)c2=O)cc1,.,-1,1,7,3,-3,.
Cc1ccc(S(=O)(=O)/N=C2\C=C(Nc3cccc(C(=O)O)c3)C(=O)c3ccccc32)cc1,95*,0,-187,18,0,5,0.51*
COc1ccc(C(=O)NNC(=O)c2ccc3ccccc3c2O)cc1,0,1,0,9,2,-6,.
COc1ccc(N(C(=O)c2ccco2)S(=O)(=O)c2cccs2)cc1,33*,-1,-2,7,3,8,>38
Nc1nn2c(-c3ccccc3)cc(=O)[nH]c2c1N=Nc1ccc(O)cc1,52*,0,9,-1,-14,43,2*
C/C(=C\c1ccco1)C1C(C#N)=C(N)Oc2n[nH]c(-c3ccccc3)c21 (stereo unspecified),77*,0,3,4,0,-1,18*
Cc1ccc(CNC(=O)c2ccc(NC(=O)C3=CSCCO3)cc2)cc1,-1,-1,-10,2,1,-4,.
SMILES,RecA splice inh,Mtb UGM inh,Rv3671c inh,GDH-TPI inh,Mtb FBA inh,Mtb bLac sens,GFP chromo cs
Cc1ccc(OCC(=O)NCc2cccs2)cc1,1,-2,-8,-4,-2,10,.
CN(CCc1ccccc1)C(=O)c1ccc(NC(=O)Cc2ccc(NC(=O)C3CCCN(S(=O)(=O)c4cccc([N+](=O)[O-])c4)C3)cc2)cc1 (stereo unspecified),.,.,.,5,1,.,.
CCOc1ccc(-c2cc(C(=O)NCC3CCCO3)c3ccccc3n2)cc1 (stereo unspecified),-7,3,-14,11,18,44,.
CCCn1c(SCC(=O)N2CCc3ccccc3C2)nc(O)cc1=O,.,1,5,-4,-1,1,.
Cc1cc(OCCN2CCC(Cc3ccccc3)CC2)ccc1[N+](=O)[O-],2,4,1,20,-1,3,.
CCCCn1c(NS(=O)(=O)c2ccc(C)cc2)c(S(=O)(=O)c2ccccc2)c2nc3ccccc3nc21,83*,1,-143,8,5,-4,>38
Cc1ccc(/C=C2\SC(N3CCN(C(c4ccccc4)c4ccccc4)CC3)=NC2=O)o1,33*,0,-7,3,1,74,>38
O=C(CCl)N1c2ccccc2OCC1c1ccccc1 (stereo unspecified),81*,-2,-6,-5,-7,99,4.5*
CCOC(=O)c1c(NC(=O)CSc2nnc(-c3c[nH]c4ccccc34)n2CCOC)sc2c1CCCC2,32*,-3,-9,14,1,1,>38
C#CC(=O)N(c1cc(OC)ccc1OC)C(C(=O)NC1CCCC1)c1cccs1 (stereo unspecified),31*,0,6,7,0,13,2.9*
Cc1cc(Nc2ccccc2)c2c([N+](=O)[O-])ccc(C)c2n1,71*,2,-6,7,-5,96,12*
CC1=NN(Cc2ccccc2)C(=O)C1C(c1ccccc1)C(C#N)C#N (stereo unspecified),88*,2,2,10,2,6,8.7*
CC(NC(=O)Cn1ncc(Cl)c(Cl)c1=O)C12CC3CC(CC(C3)C1)C2 (stereo unspecified),49*,-1,0,4,-4,-10,?
Cc1cc(OCC(=O)N2CCC(C(=O)O)(c3ccccc3)CC2)c2c(C)cc(=O)oc2c1,.,1,-10,2,10,3,.
CC(C)OCCCNc1ncnc2c1[nH]c1ccccc12,-2,-2,3,11,18,?,.
CC1=NN(c2ccc(Cl)c(C(=O)O)c2)C(=O)/C1=C\c1ccc(-c2ccc(C(=O)O)cc2)o1,36*,.,.,6,2,.,0.81*
N#CC1=C(N)Oc2n[nH]c(-c3ccc(F)cc3)c2C1c1cccc(OC(=O)N2CCOCC2)c1 (stereo unspecified),80*,2,-9,7,-1,-3,11*
COc1ccc(/C=C2\SC(=S)N(CCCC(=O)Nc3ccc(O)cc3)C2=O)cc1,40*,0,-4,25,-5,81,>38
Cc1ccc(-n2nc(C)c3c2OC(N)=C(C#N)C3c2ccco2)cc1 (stereo unspecified),69*,1,-9,21,1,-15,11*

# Source: PubChem
